A word on the AC50: it is the concentration at which the activity in the assay is half-maximal.

The values below come from PubChem BioAssay (EPA / NIEHS).

The nature of test [1]: TOX21_p53_BLA_p5_viability: Viability Assessment in the Tox21 HCT-116 p53 Agonism Beta-lactamase Assay, Phase 5 (AID 2283600). The procedure, abridged:
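Decreased CellTiter-Glo luminescence denotes lost viability. Exposure: 16 h at 37C, 5% CO2, with compounds from DMSO stocks diluted 217-fold in wells of 4000 cells.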

In test [2] the target is Cellular tumor antigen p53 (Homo sapiens) (UniProt P04637). As to the kind of experiment: TOX21_p53_BLA_p4_ratio: Tox21 HCT-116 p53 Agonism Beta-lactamase Assay, Ratio, Phase 4 (AID 2283601). The procedure, abridged: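 HCT116 cells carrying an inducible beta-lactamase reporter were plated at 4000 cells/well, rested 5 h, then exposed to compounds in DMSO (217-fold dilution) for 16 h at 37C. CCF4-AM substrate was loaded 2 h at room temperature; 460/530 nm emission ratio scored gain-of-signal versus DMSO.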
Cellular tumor antigen p53 (Homo sapiens), sequence (P04637 whole entry, looked up): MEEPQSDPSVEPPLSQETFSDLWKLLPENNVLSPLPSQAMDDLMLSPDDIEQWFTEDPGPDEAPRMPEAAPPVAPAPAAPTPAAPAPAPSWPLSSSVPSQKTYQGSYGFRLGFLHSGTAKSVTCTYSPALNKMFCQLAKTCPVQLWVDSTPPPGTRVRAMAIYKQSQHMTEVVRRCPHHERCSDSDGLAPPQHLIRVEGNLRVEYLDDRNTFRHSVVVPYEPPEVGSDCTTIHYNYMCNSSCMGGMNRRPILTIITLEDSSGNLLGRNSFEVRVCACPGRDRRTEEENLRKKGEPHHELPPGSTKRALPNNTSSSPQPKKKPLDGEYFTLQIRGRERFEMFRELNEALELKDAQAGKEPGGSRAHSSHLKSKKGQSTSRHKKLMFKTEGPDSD

Test [3] has the same target. As to the kind of experiment: TOX21_p53_BLA_p5_ratio: Tox21 HCT-116 p53 Agonism Beta-lactamase Assay, Ratio, Phase 5 (AID 2283599). The procedure, abridged: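 HCT-116 cells carrying a p53-inducible beta-lactamase reporter were seeded at 4000 cells/well and dosed after 5 h with compound in DMSO (217-fold dilution). After 16 h at 37C, CCF4-AM substrate was added for 2 h, and the 460/530 nm emission ratio was scored as gain-of-signal versus DMSO.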

Test [4] can be described thus: Tanguay_ZF_120hpf_MORT_legacy: (Legacy) Oregon State University Tanguay Lab 120 Hour Post-fertilization zebrafish Assay for Mortality (AID 2283633).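 As to AC50: fitted as increase in binary mortality versus DMSO negative control.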 The procedure, abridged: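 Dechorionated Tropical 5D wild-type zebrafish embryos, one per well from 6 hpf, static exposure in 0.64% DMSO at 28C until 120 hpf. Mortality scored as binary by brightfield microscopy at 24 and 120 hpf.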

The nature of test [5]: Tanguay_ZF_120hpf_JAW_legacy: (Legacy) Oregon State University Tanguay Lab 120 Hour Post-fertilization zebrafish Assay for Jaw Malformation (AID 2283638). The procedure, abridged: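 Dechorionated Tropical 5D wild-type zebrafish embryos, one per well, exposed statically from 6 hpf to 120 hpf at 28C in 0.64% DMSO. Jaw malformation was scored by brightfield microscopy as present or absent. It was not scored in dead embryos.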

Test [6] is described as follows: Tanguay_ZF_120hpf_OTIC_legacy: (Legacy) Oregon State University Tanguay Lab 120 Hour Post-fertilization zebrafish Assay for Otic Vesicle Malformation (AID 2283639). The procedure, abridged: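 Brightfield scoring at 120 hpf, binary present/absent; DMSO negative control, 5uM trimethyltin chloride positive control. Static exposure at 28C, final DMSO 0.64% (vol/vol). Dead embryos not scored for malformation.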

Test [7] in a line: Tanguay_ZF_120hpf_PE_legacy: (Legacy) Oregon State University Tanguay Lab 120 Hour Post-fertilization zebrafish Assay for Pericardial Edema (AID 2283640). The procedure, abridged: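 Tropical 5D wild-type zebrafish embryos were statically exposed until 120 hpf at 28C, with 0.64% DMSO final. Pericardial edema was scored by brightfield as present or absent; endpoints were not scored in dead embryos.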

A short description of test [8]: Tanguay_ZF_120hpf_PFIN_legacy: (Legacy) Oregon State University Tanguay Lab 120 Hour Post-fertilization zebrafish Assay for Pectoral Fin Malformation (AID 2283648).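 Also: each larva judged yes or no for fin defect by brightfield with dead larvae skipped.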 The procedure, abridged:
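Scoring of pectoral fin malformation was binary, made at 120 hpf on larvae exposed statically from 6 hpf after enzymatic chorion removal. Activity was fitted upward relative to DMSO controls at 0.64% (vol/vol).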

The nature of test [9]: Tanguay_ZF_120hpf_CFIN_legacy: (Legacy) Oregon State University Tanguay Lab 120 Hour Post-fertilization zebrafish Assay for Caudal Fin Malformation (AID 2283649). The procedure, abridged:
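Dechorionated Tropical 5D wild-type embryos, one per well from 6 hpf, static exposure to 120 hpf at 28C in 0.64% DMSO. Caudal fin malformation scored by brightfield as present/absent; not scored in dead embryos.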

The nature of test [10]: Tanguay_ZF_120hpf_PIG_legacy: (Legacy) Oregon State University Tanguay Lab 120 Hour Post-fertilization zebrafish Assay for Pigmentation Malformation (AID 2283650). The procedure, abridged:
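Endpoint is incidence of abnormal pigmentation at 120 hpf in dechorionated 5D zebrafish exposed singly from 6 hpf at 28C, DMSO vehicle at 0.64%. Embryos dying by 24 or 120 hpf are excluded from scoring.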

A short description of test [11]: Tanguay_ZF_120hpf_SWIM_legacy: (Legacy) Oregon State University Tanguay Lab 120 Hour Post-fertilization zebrafish Assay for Swim Bladder Malformation (AID 2283654).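 Also: swim bladder malformation in each larva scored yes or no under brightfield.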 The procedure, abridged:
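Static waterborne exposure of single dechorionated Tropical 5D zebrafish embryos, 6–120 hpf, 28C, 0.64% DMSO final. Read-out: swim bladder malformation, present/absent, relative to DMSO negative control; trimethyltin chloride 5uM served as positive control.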

A short description of test [12]: Tanguay_ZF_120hpf_YSE_legacy: (Legacy) Oregon State University Tanguay Lab 120 Hour Post-fertilization zebrafish Assay for Yolk Sac Edema (AID 2283634). The procedure, abridged: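 Dechorionated Tropical 5D wild-type zebrafish embryos were exposed statically, one per well, from 6 to 120 hpf at 28C in 0.64% DMSO. Yolk sac edema was scored present/absent by brightfield at 120 hpf, and dead embryos were excluded.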

The nature of test [13]: Tanguay_ZF_120hpf_AXIS_legacy: (Legacy) Oregon State University Tanguay Lab 120 Hour Post-fertilization zebrafish Assay for Body Axis Malformation (AID 2283635). The procedure, abridged:
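Dechorionated wild-type Tropical 5D zebrafish embryos, one per well, statically exposed from 6 hpf to 120 hpf at 28C in 0.64% DMSO final. Body axis malformation scored present/absent by brightfield microscopy at 120 hpf; dead embryos excluded.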

The nature of test [14]: Tanguay_ZF_120hpf_CIRC_legacy: (Legacy) Oregon State University Tanguay Lab 120 Hour Post-fertilization zebrafish Assay for Circulatory Malformation (AID 2283651). The procedure, abridged: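 Static exposure, 6–120 hpf, 28C, sealed and dark; one dechorionated 5D embryo/well; DMSO 0.64% v/v final. Binary circulation endpoint by brightfield; dead embryos not scored.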
Test [15] can be described thus: Tanguay_ZF_120hpf_NC_legacy: (Legacy) Oregon State University Tanguay Lab 120 Hour Post-fertilization zebrafish Assay for Notochord and Tail Malformation (AID 2283656). The procedure, abridged: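 Binary notochord-distortion calls, made by brightfield inspection, form the read-out; activity is fitted in the positive direction against DMSO. Exposure ran statically from 6 to 120 hpf at 28C with 0.64% DMSO.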

Test [16] can be described thus: Tanguay_ZF_120hpf_TRUN_legacy: (Legacy) Oregon State University Tanguay Lab 120 Hour Post-fertilization zebrafish Assay for Truncated Body (AID 2283655). The procedure, abridged: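 Dechorionated Tropical 5D wild-type embryos placed singly from 6 hpf and statically exposed to 120 hpf at 28C, final DMSO 0.64%. Truncated body scored as present/absent by brightfield; not scored in dead embryos.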

Read-out in test [17]: solute carrier (SLC22A6), SLC22A6 (gene 9356)
As to the kind of experiment: LTEA_HepaRG_SLC22A6: Life Technologies and Expression Analysis (LTEA) Assay for solute carrier (SLC22A6) using HepaRG (AID 2283653; active = hit-call score of the fitted dose curve at least 0.9, where 1 is the maximum; inactive = score below 0.9). The conditions noted are these: mRNA level, 48 h; actives raise or lower the signal. The procedure, abridged:
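Differentiated HepaRG cells exposed 48 h in serum-free induction medium to 8 half-log concentrations, top 100 uM, in 0.5% DMSO; SLC22A6 mRNA by Fluidigm qRT-PCR normalized to ACTB, GAPDH, POLR2A, fitted bidirectionally versus DMSO.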

Read-out in test [18]: solute carrier (SLC10A1), SLC10A1 (gene 6554)
As to the kind of experiment: LTEA_HepaRG_SLC10A1: Life Technologies and Expression Analysis (LTEA) Assay for solute carrier (SLC10A1) using HepaRG (AID 2283657; active = hit-call score of the fitted dose curve at least 0.9, where 1 is the maximum; inactive = score below 0.9). The conditions noted are these: mRNA level, 48 h; actives raise or lower the signal. The procedure, abridged:
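Cryopreserved HepaRG cells are thawed, plated and cultured 48 h; medium is then switched to serum-free induction medium and chemicals added (8 points, max 100 uM, 0.5% DMSO). After 48 h, RNA is isolated and SLC10A1 quantified by qRT-PCR.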

Read-out in test [19]: matrix metalloproteinase-1 (MMP1), MMP1 (gene 4312)
As to the kind of experiment: LTEA_HepaRG_MMP1: Life Technologies and Expression Analysis (LTEA) Assay for matrix metalloproteinase-1 (MMP1) using HepaRG (AID 2283658; active = hit-call score of the fitted dose curve at least 0.9, where 1 is the maximum; inactive = score below 0.9). The note with it: mRNA level, 48 h; actives raise or lower the signal. The procedure, abridged:
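Differentiated human HepaRG cells, 48 h post-plating in serum-free induction medium, were exposed 48 h to eight half-log concentrations topping at 100 uM in 0.5% DMSO, duplicate. MMP1 mRNA measured by Fluidigm TaqMan qRT-PCR, normalized to ACTB, GAPDH, POLR2A; bidirectional fits versus DMSO.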

Molecules are shown by their SMILES. Results filed as inconclusive are left out. Calls of active or inactive are those of the source. The calls were made as follows, unless noted: active = hit-call score of the fitted dose curve at least 0.9, where 1 is the maximum; inconclusive = response in the unintended direction; inactive = score below 0.9.

As to `CCOC(=O)Nc1cccc(OC(=O)Nc2ccccc2)c1`, the molecule was classed as inactive in test [1].

With `CCOC(=O)CP(=O)(OCC)OCC`, the result in test [2] was inactive.

As for `Cn1sc(Cl)cc1=O`, the outcome in test [3], in test [1], in test [2], in [5], in test [6] and in test [7] was inactive. The result in [8], in test [9], in test [10] and in test [11] was inactive. Besides, in test [4], the AC50 is 25.7 µM (active).

On to `O=C(O)C(F)(F)C(F)(F)C(F)(F)C(F)(F)C(F)(F)C(F)(F)F`, for which the outcome in test [3], in test [4], in [12], in test [13], in test [5] and in test [6] was inactive. Moreover, the call in test [7], in test [8], in test [9], in [10], in test [14] and in test [11] was inactive. The molecule was classed as inactive in [15].

With `ClCC(Cl)CCl`, the result in test [3], in test [1], in test [2], in test [4], in [13] and in [5] was inactive. The molecule was called inactive in test [6], in test [7], in [9], in [10], in test [14] and in test [11]. In addition, the molecule was called inactive in test [16] and in test [15].

Take `Oc1cccc2cccnc12`: the result in [1], in [12], in test [13], in test [5], in test [6] and in test [7] was inactive. Also, the call in test [8], in test [9], in test [10], in [14], in test [17] and in [15] was inactive. In addition, the result in [18] and in test [19] was inactive. Moreover, the AC50 in test [4] is 27.2 µM (active).

Consider `O=P(O)(O)CN(CP(=O)(O)O)CP(=O)(O)O`, for which the result in test [2] was inactive.

Turning to `Cl/C=C/Cl`, the molecule was called inactive in test [1] and in [2].

Regarding `OCc1ccco1`, the result in [1] and in test [2] was inactive.

With `Nc1cccc2ccccc12`, the result in [3] and in test [2] was inactive.

Consider `O=[N+]([O-])c1ccc2c3c(cccc13)CC2`, for which the outcome in test [3] and in test [2] was inactive.

On to `O=C(NCO)NCO`, for which the outcome in [1] and in [2] was inactive.

On to `COc1ccccc1OC`, for which the result in [3] and in [2] was inactive.

Regarding `CCOP(=S)(OCC)Oc1nc(Cl)c(Cl)cc1Cl`, the outcome in [3], in test [2], in test [4], in [12], in [13] and in test [5] was inactive. For the same molecule, the molecule was classed as inactive in [6], in test [7], in [9], in test [10], in test [14] and in test [16]. Further, the call in [15] was inactive.

In the case of `Nc1ccc(N=Nc2ccc(-c3ccc(N=Nc4c(S(=O)(=O)O)cc5cc(S(=O)(=O)O)c(N=Nc6ccccc6)c(O)c5c4N)cc3)cc2)c(N)c1`, the outcome in test [3] and in test [2] was inactive.
